Measurements from PubChem BioAssay.
Activity calls are given as the source filed them. Unless noted, the rule behind the calls is not given here.

Columns and labels:
[1] = A549 cell viability effects, profiling panel, calcein-AM fluorescence, 48 h, basal (AID 1162); conditions: higher = more signal; note: test concentration not given here
[2] = adipocyte viability effects, profiling panel, cell-based, 3T3-L1 adipocytes, calcein-AM fluorescence, 48 h, basal (AID 1163); conditions: 3T3-L1 adipocytes viability, higher = more signal; note: test concentration not given here
[3] = HepG2 cell viability effects, profiling panel, calcein-AM fluorescence, 48 h, basal (AID 1164); conditions: higher = more signal; note: test concentration not given here
[4] = MM1S cell viability effects, profiling panel, calcein-AM fluorescence, 48 h, basal (AID 1165); conditions: higher = more signal;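 note: viability of MM1S multiple myeloma cells under basal unstimulated conditions; test concentration not given here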
[5] = basal RPMI8226 viability, no added stimulus, profiling panel, cell-based, calcein-AM fluorescence, 48 h, PK04 Diversity Set (AID 1166); conditions: RPMI8226 myeloma viability, higher = more signal;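 note: cells grown under basal conditions without added stimulus; test concentration not given here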
[6] = basal HepG2 mitochondrial membrane potential changes, profiling panel, cell-based, JC-1 fluorescence, 24 h, 100 nL compound (AID 1167); conditions: higher = more signal; note: test concentration not given here
[7] = basal 3T3-L1 adipocyte mitochondrial potential changes, profiling panel, cell-based, JC-1 fluorescence, 3T3-L1 adipocytes, 24 h, 100 nL compound (AID 1168); conditions: JC-1 mitochondrial fluorescence, higher = more signal, called active from +8 up or from −8 down; note: test concentration not given here
[8] = basal RPMI8226 mitochondrial membrane potential changes, profiling panel, cell-based, JC-1 fluorescence, 24 h, 100 nL compound (AID 1169); conditions: RPMI8226 myeloma, JC-1 mitochondrial potential fluorescence, higher = more signal; note: test concentration not given here
[9] = basal MM1S mitochondrial membrane potential changes, profiling panel, cell-based, JC-1 fluorescence, 24 h, 100 nL compound (AID 1170); conditions: higher = more signal; note: test concentration not given here
[10] = A549 lung cancer cell viability effects, profiling panel, resazurin fluorescence, 24 h, PK04 Diversity Set (AID 1171); conditions: higher = more signal, called active from +8 up or from −8 down; note: test concentration not given here
[11] = HepG2 liver cancer cell viability effects, profiling panel, resazurin fluorescence, 24 h, PK04 Diversity Set (AID 1172); conditions: higher = more signal; note: test concentration not given here
[12] = basal S. cerevisiae growth modulation, no modifier, primary screen, OD600, strain BY4716, 24 h, basal condition (AID 1173); conditions: OD600, 24 h, higher = more signal, called active from +8 up or from −8 down
[13] = MM1S myeloma cell viability, profiling panel, resazurin fluorescence, basal, 24 h, PK04 Diversity Set (AID 1174); conditions: higher = more signal, called active from +8 up or from −8 down;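 note: MM1S multiple myeloma cell line; test concentration not given here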
[14] = target: Dihydroorotate dehydrogenase (quinone), mitochondrial (Plasmodium falciparum (isolate 3D7)) (UniProt Q08210); test: PfDHODH enzyme inhibitors, primary screen, biochemical, C-terminal His tag, absorbance 600 nm (AID 1175); conditions: DCIP absorbance 600 nm, higher = more signal, called active from +8 up or from −8 down;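 note: recombinant parasite enzyme with a five histidine tag at its C terminus; test concentration not given here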
Chain of Dihydroorotate dehydrogenase (quinone), mitochondrial (Plasmodium falciparum (isolate 3D7)) (Q08210 whole entry, looked up): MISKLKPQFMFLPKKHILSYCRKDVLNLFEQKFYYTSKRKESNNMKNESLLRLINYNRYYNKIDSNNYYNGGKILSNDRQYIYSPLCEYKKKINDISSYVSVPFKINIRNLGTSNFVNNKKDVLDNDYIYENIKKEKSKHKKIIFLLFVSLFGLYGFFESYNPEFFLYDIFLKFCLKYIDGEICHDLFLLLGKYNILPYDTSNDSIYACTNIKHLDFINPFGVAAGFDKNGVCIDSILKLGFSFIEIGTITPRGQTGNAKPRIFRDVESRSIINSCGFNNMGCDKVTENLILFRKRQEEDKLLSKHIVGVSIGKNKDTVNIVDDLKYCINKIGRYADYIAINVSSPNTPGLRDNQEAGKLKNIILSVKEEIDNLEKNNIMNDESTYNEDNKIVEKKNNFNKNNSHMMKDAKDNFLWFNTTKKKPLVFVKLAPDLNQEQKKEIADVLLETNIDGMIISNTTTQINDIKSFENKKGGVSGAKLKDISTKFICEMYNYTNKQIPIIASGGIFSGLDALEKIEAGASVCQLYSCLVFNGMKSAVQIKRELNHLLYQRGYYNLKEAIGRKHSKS

[15] = P. aeruginosa biofilm formation inhibitors, primary screen, strain PAO1, LB-PBS medium, absorbance 600 nm (AID 1176); note: test concentration not given here; conditions: P. aeruginosa PAO1 growth/biofilm, A600, 12 h; higher = more signal
[16] = S. cerevisiae RM11-1a growth modifiers, primary screen, strain RM11-1a, OD600, basal, 24 h (AID 1177); conditions: OD600, 24 h, higher = more signal, called active from +8 up or from −8 down;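 note: cultures grown under basal conditions with no added stressor; test concentration not given here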
[17] = E. coli acrAB mutant growth effects, primary screen, E. coli filamentation inducers, strain DRC39, OD650, 24 h (AID 1178); conditions: higher = more signal, called active from +8 up or from −8 down;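 note: growth measured as culture turbidity by optical density at 650 nm; test concentration not given here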
[18] = E. coli acrAB mutant growth effects, primary screen, E. coli filamentation inducers, strain DRC39, OD650, 48 h (AID 1179);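 note: screen aims at cell division blockers that make cells filament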; conditions: E. coli DRC39 delta-acrAB growth, higher = more signal, called active from +8 up or from −8 down
[19] = RPMI8226 myeloma cell viability, profiling panel, resazurin fluorescence, basal, 24 h, PK04 Diversity Set (AID 1180); conditions: higher = more signal;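 note: RPMI8826 multiple myeloma cell line at 5000 cells per well; test concentration not given here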
[20] = target: E3 ubiquitin-protein ligase XIAP (Homo sapiens) (UniProt P98170); test: XIAP binders, primary screen, biophysical, small-molecule microarray, fluorescence 635 nm (AID 1181); conditions: small-molecule microarray binding, higher = more signal;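 note: score merges 667 nm emission and signal to noise over triplicate slides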
Chain of E3 ubiquitin-protein ligase XIAP (Homo sapiens) (P98170 whole entry, looked up): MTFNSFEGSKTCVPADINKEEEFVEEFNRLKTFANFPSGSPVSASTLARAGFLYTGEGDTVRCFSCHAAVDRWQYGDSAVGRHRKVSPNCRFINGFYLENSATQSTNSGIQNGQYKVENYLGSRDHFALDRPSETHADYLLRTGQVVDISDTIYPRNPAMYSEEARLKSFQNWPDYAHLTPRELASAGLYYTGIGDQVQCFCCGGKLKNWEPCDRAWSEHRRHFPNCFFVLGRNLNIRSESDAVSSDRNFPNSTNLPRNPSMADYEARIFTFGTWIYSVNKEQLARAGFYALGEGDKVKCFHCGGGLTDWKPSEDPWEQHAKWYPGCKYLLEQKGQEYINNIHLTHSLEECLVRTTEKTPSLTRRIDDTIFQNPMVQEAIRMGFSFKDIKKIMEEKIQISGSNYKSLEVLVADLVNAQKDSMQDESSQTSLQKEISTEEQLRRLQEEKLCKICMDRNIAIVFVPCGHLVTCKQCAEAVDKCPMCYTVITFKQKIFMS

SMILES	z-score [1]	z-score [2]	z-score [3]	z-score [4]	z-score [5]	z-score [6]	z-score [7]	z-score [8]	z-score [9]	z-score [10]	z-score [11]	z-score [12]	z-score [13]	composite z-score [14]	z-score [15]	z-score [16]	z-score [17]	z-score [18]	z-score [19]	composite z-score [20]
COc1ccc(C#Cc2ccc3c(c2)[C@]2(C(=O)N3)[C@H](c3ccccc3OCCO)N3[C@H](c4ccccc4)[C@H](c4ccccc4)OC(=O)[C@H]3[C@@H]2C(=O)O)cc1	0.1	0.143	-2.53	-3.32	-4.18	-3.62	2.54 (inactive)	-0.93	-1.9	0.206 (inactive)	1.86	1.75 (inactive)	-3.05 (inactive)	-24.8 (active)	2.76 (inactive)	3.13 (inactive)	1.06 (inactive)	0.047 (inactive)	-6.75	0.284
C=CCN1C(=O)[C@]2(O[C@H](CCO)[C@@H]([Si](C)(C)c3ccc(OC)cc3)[C@@H]2C)c2cc(N3C(=O)c4cccc5cccc3c45)ccc21	-3.27	0.105	-4.63	-2.63	-4.34	-2.32	0.697 (inactive)	-0.955	-2.28	-5.26 (inactive)	-5.43	1.7 (inactive)	-8.43 (active)	1.72 (inactive)	0.662 (inactive)	6.52 (inactive)	2.21 (inactive)	1.44 (inactive)	-6.23	0.0374
C=CC[C@]1(C(=O)NCCCOC)N=C(c2ccc(OCCCO)cc2)O[C@H]1c1ccccc1N=[N+]=[N-]	-0.707	0.346	0.0592	-1.78	-1.47	0.111	1.06 (inactive)	-0.68	-0.114	0.393 (inactive)	0.632	0.215 (inactive)	-0.894 (inactive)	1.1 (inactive)	1.79 (inactive)	0.571 (inactive)	0.961 (inactive)	-0.615 (inactive)	-1.04	0.262
COc1ccc([C@H]2OC[C@@H]3CC4(CC=CC4)C(=O)N32)cc1	0.262	-0.238	-0.0409	-0.58	0.055	-0.301	0.197 (inactive)	-0.54	0.17	-0.312 (inactive)	-0.876	-0.897 (inactive)	0.305 (inactive)	-0.177 (inactive)	-0.0634 (inactive)	0.504 (inactive)	-0.632 (inactive)	-0.688 (inactive)	0.012	-0.0118
O=C(NCC(F)(F)F)[C@@H]1c2ccccc2C(=O)N(C2CCCCC2)[C@H]1c1ccc(CO)cc1	0.216	0.48	0.354	-0.515	0.597	0.912	-1.29 (inactive)	0.329	1.67	1.21 (inactive)	-0.501	0.804 (inactive)	-0.435 (inactive)	0.843 (inactive)	-0.255 (inactive)	1.11 (inactive)	-0.0514 (inactive)	-0.335 (inactive)	0.538	0.056
COc1ccc(NN2C(C(O)c3ccc([N+](=O)[O-])cc3)C=CC3C(=O)N(C4CCCCC4)C(=O)C32)cc1 (stereo not given)	0.0649	-1.33	0.52	0.538	-0.465	-0.0181	0.369 (inactive)	0.919	-1.71	1.01 (inactive)	0.755	0.136 (inactive)	0.0225 (inactive)	-0.238 (inactive)	0.67 (inactive)	0.388 (inactive)	-0.637 (inactive)	0.523 (inactive)	0.907	0.209
CC(C)N1C(=O)c2ccccc2[C@](C)(C(=O)NCc2ccccc2)[C@@H]1c1ccc(CO)cc1	0.82	0.48	-0.699	-0.656	-0.0073	-0.265	-0.426 (inactive)	-0.833	-0.472	-0.0838 (inactive)	-0.394	-0.704 (inactive)	-1.09 (inactive)	0.0524 (inactive)	1.06 (inactive)	-0.271 (inactive)	0.0861 (inactive)	-0.681 (inactive)	0.121	0.0623
COCCOC(=O)N1C(=O)[C@@]2(c3cc(C#CC4=CCCCC4)ccc31)[C@H](c1ccc(O)cc1)N1[C@H](c3ccccc3)[C@H](c3ccccc3)OC(=O)[C@H]1[C@@H]2C(N)=O	0.505	0.633	-0.364	-2.77	-4.14	-2.55	0.29 (inactive)	-0.902	-1.19	-0.954 (inactive)	-0.74	-0.167 (inactive)	-1.85 (inactive)	-1.06 (inactive)	0.318 (inactive)	0.654 (inactive)	0.066 (inactive)	0.552 (inactive)	-2.95	0.0435
C=CCC(OC(C)=O)[C@@H]1[C@@H](N(Cc2cccc3ccccc23)C(=O)c2ccc(-c3ccccc3)cc2)c2cc(OCCCO)ccc2N1C(=O)Cc1ccc(OC)cc1 (stereo not given in full)	1.29	1.66	0.68	-0.169	0.516	2.05	0.324 (inactive)	-0.217	-0.179	1.54 (inactive)	1.07	-0.912 (inactive)	1.6 (inactive)	-0.606 (inactive)	-0.513 (inactive)	-1.2 (inactive)	0.738 (inactive)	0.718 (inactive)	1.45	-0.0076
